# From publication PMC8384837, “Expanding the binding specificity for RNA recognition by a PUF domain”
# Changes are numbered by the printed parent chain.
# What was measured:
# Assay in all cases: yeast three-hybrid, YBZ-1, SC-Leu-His + 0.5 mM 3-AT, 4 days
# Settings in all cases: tags: N-Gal4 AD-HA kept; label: inside an RPR1-promoter hybrid RNA with tandem MS2 sites; ssRNA
# [1] = target: PUM1 PUF domain R4-WGC (Homo sapiens, UniProt Q14671 828-1176, N971W;H972G;Q975C)
# Summary of the method: (§1)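 A centromeric plasmid in strain YBZ-1 co-expressed Pumilio-1 PUF domain libraries, randomized at the three base-contacting residues of each repeat, with matching RNA elements; the strain carries a LexA–MS2 coat fusion and a HIS3 reporter. After four days on SC-Leu (input) or SC-Leu-His + 0.5 mM 3-AT (selection), the repeat regions were PCR-amplified and Illumina-sequenced. The interaction score is the log change in variant frequency from input to selection, using log2 and a pseudocount of 1 where absent.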
# [2] = target: PUM1 PUF domain R1-GLR (Homo sapiens, UniProt Q14671 828-1176, S863G;R864L;Q867R)
# Summary of the method: as §1
# [3] = target: PUM1 PUF domain R3-IWA (Homo sapiens, UniProt Q14671 828-1176, C935I;R936W;Q939A)
# Summary of the method: as §1
# [4] = target: PUM1 PUF domain R3-GRA (Homo sapiens, UniProt Q14671 828-1176, C935G;Q939A)
# Summary of the method: as §1
# [5] = target: PUM1 PUF domain R3-RCA (Homo sapiens, UniProt Q14671 828-1176, C935R;R936C;Q939A)
# Summary of the method: as §1
# [6] = target: PUM1 PUF domain R5-CHG (Homo sapiens, UniProt Q14671 828-1176, R1008H;Q1011G)
# Summary of the method: as §1
# [7] = target: PUM1 PUF domain R4-VSI (Homo sapiens, UniProt Q14671 828-1176, N971V;H972S;Q975I)
# Summary of the method: as §1
# [8] = target: PUM1 PUF domain R5-RQS (Homo sapiens, UniProt Q14671 828-1176, C1007R;R1008Q;Q1011S)
# Summary of the method: as §1
# [9] = target: PUM1 PUF domain R5-RRL (Homo sapiens, UniProt Q14671 828-1176, C1007R;Q1011L)
# Summary of the method: as §1
# [10] = target: PUM1 PUF domain R8-RFV (Homo sapiens, UniProt Q14671 828-1176, N1122R;Y1123F;Q1126V)
# Summary of the method: as §1
# [11] = target: PUM1 PUF domain R8-NYP (Homo sapiens, UniProt Q14671 828-1176, Q1126P)
# Summary of the method: as §1
# [12] = target: PUM1 PUF domain R5-GRH (Homo sapiens, UniProt Q14671 828-1176, C1007G;Q1011H)
# Summary of the method: as §1
# [13] = target: T1, PUM1 PUF domain R6-MFR (Homo sapiens, UniProt Q14671 828-1176, N1043M;Y1044F;Q1047R)
# T1 sequence: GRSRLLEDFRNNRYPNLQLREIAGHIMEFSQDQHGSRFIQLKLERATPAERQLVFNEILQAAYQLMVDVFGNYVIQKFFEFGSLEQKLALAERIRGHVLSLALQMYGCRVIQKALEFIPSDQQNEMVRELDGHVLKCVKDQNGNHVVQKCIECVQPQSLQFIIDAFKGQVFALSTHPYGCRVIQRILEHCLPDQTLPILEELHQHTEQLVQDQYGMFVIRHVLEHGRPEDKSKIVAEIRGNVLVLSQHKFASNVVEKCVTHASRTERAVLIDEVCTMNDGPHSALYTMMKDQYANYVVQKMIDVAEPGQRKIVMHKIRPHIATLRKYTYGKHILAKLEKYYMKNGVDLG
# Summary of the method: as §1
# [14] = target: T2, PUM1 PUF domain R6-NYL (Homo sapiens, UniProt Q14671 828-1176, Q1047L)
# T2 sequence: T1 sequence with M216N, F217Y, R220L
# Summary of the method: as §1
# [15] = target: T3, PUM1 PUF domain R6-LWS (Homo sapiens, UniProt Q14671 828-1176, N1043L;Y1044W;Q1047S)
# T3 sequence: T1 sequence with M216L, F217W, R220S
# Summary of the method: as §1
# [16] = target: PUM1 PUF domain R8-CHK (Homo sapiens, UniProt Q14671 828-1176, N1122C;Y1123H;Q1126K)
# Summary of the method: as §1
# [17] = target: PUM1 PUF domain R7-RVL (Homo sapiens, UniProt Q14671 828-1176, S1079R;N1080V;E1083L)
# Summary of the method: as §1
# [18] = target: PUM1 PUF domain R5-WHG (Homo sapiens, UniProt Q14671 828-1176, C1007W;R1008H;Q1011G)
# Summary of the method: as §1
# [19] = target: PUM1 PUF domain R5-DIR (Homo sapiens, UniProt Q14671 828-1176, C1007D;R1008I;Q1011R)
# Summary of the method: as §1
# [20] = target: PUM1 PUF domain R5-QWN (Homo sapiens, UniProt Q14671 828-1176, C1007Q;R1008W;Q1011N)
# Summary of the method: as §1
# Chain of PUM1 PUF domain R5-CHG (Q14671 828-1176 R1008H/Q1011G): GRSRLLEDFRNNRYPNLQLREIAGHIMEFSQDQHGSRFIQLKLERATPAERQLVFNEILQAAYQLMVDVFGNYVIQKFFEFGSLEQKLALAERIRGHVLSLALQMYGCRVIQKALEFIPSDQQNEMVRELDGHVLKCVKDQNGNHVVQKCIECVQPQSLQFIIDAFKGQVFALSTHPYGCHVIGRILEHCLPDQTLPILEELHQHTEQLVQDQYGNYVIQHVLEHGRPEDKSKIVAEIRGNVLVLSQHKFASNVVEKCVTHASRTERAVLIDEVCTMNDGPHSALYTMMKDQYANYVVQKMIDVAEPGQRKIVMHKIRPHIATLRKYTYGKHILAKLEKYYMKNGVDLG
# Chain of PUM1 PUF domain R5-RRL (Q14671 828-1176 C1007R/Q1011L): as the sequence (Q14671 828-1176 R1008H/Q1011G) above, with C180R, H181R, G184L counted along it
# Chain of PUM1 PUF domain R4-WGC (Q14671 828-1176 N971W/H972G/Q975C): as the sequence (Q14671 828-1176 R1008H/Q1011G) above, with N144W, H145G, Q148C, H181R, G184Q counted along it
# Chain of PUM1 PUF domain R5-RQS (Q14671 828-1176 C1007R/R1008Q/Q1011S): as the sequence (Q14671 828-1176 R1008H/Q1011G) above, with C180R, H181Q, G184S counted along it
# Chain of PUM1 PUF domain R3-IWA (Q14671 828-1176 C935I/R936W/Q939A): as the sequence (Q14671 828-1176 R1008H/Q1011G) above, with C108I, R109W, Q112A, H181R, G184Q counted along it
# Chain of PUM1 PUF domain R1-GLR (Q14671 828-1176 S863G/R864L/Q867R): as the sequence (Q14671 828-1176 R1008H/Q1011G) above, with S36G, R37L, Q40R, H181R, G184Q counted along it
# Chain of PUM1 PUF domain R8-RFV (Q14671 828-1176 N1122R/Y1123F/Q1126V): as the sequence (Q14671 828-1176 R1008H/Q1011G) above, with H181R, G184Q, N295R, Y296F, Q299V counted along it
# Chain of PUM1 PUF domain R4-VSI (Q14671 828-1176 N971V/H972S/Q975I): as the sequence (Q14671 828-1176 R1008H/Q1011G) above, with N144V, H145S, Q148I, H181R, G184Q counted along it
# Chain of PUM1 PUF domain R5-QWN (Q14671 828-1176 C1007Q/R1008W/Q1011N): as the sequence (Q14671 828-1176 R1008H/Q1011G) above, with C180Q, H181W, G184N counted along it
# Chain of PUM1 PUF domain R7-RVL (Q14671 828-1176 S1079R/N1080V/E1083L): as the sequence (Q14671 828-1176 R1008H/Q1011G) above, with H181R, G184Q, S252R, N253V, E256L counted along it
sequence,measurement,setting,value
GGCUAGAACUAGUGGAUCCCCCGGCGCCCGGCGGCUCGAGCCCGGGUAAGUGUACAUAGUCUGCAUGCCGCCGGGCGCCAUGCCUGCAGGUCGACUCUAGAAAACAUG,binding signal,[1],1.65 log2 enrichment (interaction score)
GGCUAGAACUAGUGGAUCCCCCGGCGCCCGGCGGCUCGAGCCCGGGUAAGUGUAAAUCGUCUGCAUGCCGCCGGGCGCCAUGCCUGCAGGUCGACUCUAGAAAACAUG,binding signal,[2],3.78 log2 enrichment (interaction score)
GGCUAGAACUAGUGGAUCCCCCGGCGCCCGGCGGCUCGAGCCCGGGUAAGUGUAAGUAGUCUGCAUGCCGCCGGGCGCCAUGCCUGCAGGUCGACUCUAGAAAACAUG,binding signal,[3],5.56 log2 enrichment (interaction score)
same,binding signal,[4],1.12 log2 enrichment (interaction score)
GGCUAGAACUAGUGGAUCCCCCGGCGCCCGGCGGCUCGAGCCCGGGUAAGUGUAAUUAGUCUGCAUGCCGCCGGGCGCCAUGCCUGCAGGUCGACUCUAGAAAACAUG,binding signal,[4],0.97 log2 enrichment (interaction score)
same,binding signal,[5],3.42 log2 enrichment (interaction score)
GGCUAGAACUAGUGGAUCCCCCGGCGCCCGGCGGCUCGAGCCCGGGUAAGUGUAUAUAGUCUGCAUGCCGCCGGGCGCCAUGCCUGCAGGUCGACUCUAGAAAACAUG,binding signal,[1],4.53 log2 enrichment (interaction score)
GGCUAGAACUAGUGGAUCCCCCGGCGCCCGGCGGCUCGAGCCCGGGUAAGUGUAAAUAGUCUGCAUGCCGCCGGGCGCCAUGCCUGCAGGUCGACUCUAGAAAACAUG,binding signal,[6],3.32 log2 enrichment (interaction score)
same,binding signal,[7],2.13 log2 enrichment (interaction score)
same,binding signal,[8],1.32 log2 enrichment (interaction score)
same,binding signal,[1],2.66 log2 enrichment (interaction score)
same,binding signal,[9],1.79 log2 enrichment (interaction score)
same,binding signal,[10],6.16 log2 enrichment (interaction score)
same,binding signal,[3],5.07 log2 enrichment (interaction score)
same,binding signal,[4],2.35 log2 enrichment (interaction score)
same,binding signal,[11],3.16 log2 enrichment (interaction score)
same,binding signal,[12],3.97 log2 enrichment (interaction score)
same,binding signal,[13],6.1 log2 enrichment (interaction score)
same,binding signal,[14],5.52 log2 enrichment (interaction score)
same,binding signal,[15],6 log2 enrichment (interaction score)
GGCUAGAACUAGUGGAUCCCCCGGCGCCCGGCGGCUCGAGCCCGGGUAAGUGAAAAUAGUCUGCAUGCCGCCGGGCGCCAUGCCUGCAGGUCGACUCUAGAAAACAUG,binding signal,[15],4.85 log2 enrichment (interaction score)
GGCUAGAACUAGUGGAUCCCCCGGCGCCCGGCGGCUCGAGCCCGGGUAAGCGUAAAUAGUCUGCAUGCCGCCGGGCGCCAUGCCUGCAGGUCGACUCUAGAAAACAUG,binding signal,[10],6.22 log2 enrichment (interaction score)
same,binding signal,[16],3.49 log2 enrichment (interaction score)
GGCUAGAACUAGUGGAUCCCCCGGCGCCCGGCGGCUCGAGCCCGGGUAAGUUUAAAUAGUCUGCAUGCCGCCGGGCGCCAUGCCUGCAGGUCGACUCUAGAAAACAUG,binding signal,[17],3.33 log2 enrichment (interaction score)
GGCUAGAACUAGUGGAUCCCCCGGCGCCCGGCGGCUCGAGCCCGGGUAAGUGUAAAUUGUCUGCAUGCCGCCGGGCGCCAUGCCUGCAGGUCGACUCUAGAAAACAUG,binding signal,[2],2.9 log2 enrichment (interaction score)
GGCUAGAACUAGUGGAUCCCCCGGCGCCCGGCGGCUCGAGCCCGGGUAAGUGUCAAUAGUCUGCAUGCCGCCGGGCGCCAUGCCUGCAGGUCGACUCUAGAAAACAUG,binding signal,[6],1.6 log2 enrichment (interaction score)
same,binding signal,[8],4.99 log2 enrichment (interaction score)
same,binding signal,[9],3.98 log2 enrichment (interaction score)
same,binding signal,[18],2.14 log2 enrichment (interaction score)
same,binding signal,[12],2.47 log2 enrichment (interaction score)
same,binding signal,[19],3.11 log2 enrichment (interaction score)
GGCUAGAACUAGUGGAUCCCCCGGCGCCCGGCGGCUCGAGCCCGGGUAAGUGUUAAUAGUCUGCAUGCCGCCGGGCGCCAUGCCUGCAGGUCGACUCUAGAAAACAUG,binding signal,[6],3.47 log2 enrichment (interaction score)
same,binding signal,[8],5.24 log2 enrichment (interaction score)
same,binding signal,[9],4.45 log2 enrichment (interaction score)
same,binding signal,[18],4.56 log2 enrichment (interaction score)
same,binding signal,[12],4.85 log2 enrichment (interaction score)
GGCUAGAACUAGUGGAUCCCCCGGCGCCCGGCGGCUCGAGCCCGGGUAAGUGUGAAUAGUCUGCAUGCCGCCGGGCGCCAUGCCUGCAGGUCGACUCUAGAAAACAUG,binding signal,[20],4.78 log2 enrichment (interaction score)
same,binding signal,[8],1.05 log2 enrichment (interaction score)
same,binding signal,[9],1.14 log2 enrichment (interaction score)
same,binding signal,[18],2.58 log2 enrichment (interaction score)
